Measurements as given in PubChem BioAssay (EPA / NIEHS).
Results filed as inconclusive are left out. The source made the active and inactive calls. The calls were made as follows: active = hit-call score of the fitted dose curve at least 0.9, where 1 is the maximum; inconclusive = response in the unintended direction; inactive = score below 0.9.

target: human Adrenergic, Alpha 2A Receptor (Adra2A), ADRA2A (gene 150) (UniProt P08913); experiment: NVS_GPCR_hAdra2A: NovaScreen (NVS) G Protein-Coupled Receptor Assay for human Adrenergic, Alpha 2A Receptor (Adra2A) (AID 2283257)
In short: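 Displacement of a specific radioligand from HT29 membrane protein was counted by filter scintillation after 1 h. Compounds were screened in duplicate at 25 uM, and actives were retested in concentration series. Fitting was positive-direction against DMSO.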

Sequence of human Adrenergic, Alpha 2A Receptor (Adra2A), ADRA2A (gene 150) (P08913 whole entry, looked up): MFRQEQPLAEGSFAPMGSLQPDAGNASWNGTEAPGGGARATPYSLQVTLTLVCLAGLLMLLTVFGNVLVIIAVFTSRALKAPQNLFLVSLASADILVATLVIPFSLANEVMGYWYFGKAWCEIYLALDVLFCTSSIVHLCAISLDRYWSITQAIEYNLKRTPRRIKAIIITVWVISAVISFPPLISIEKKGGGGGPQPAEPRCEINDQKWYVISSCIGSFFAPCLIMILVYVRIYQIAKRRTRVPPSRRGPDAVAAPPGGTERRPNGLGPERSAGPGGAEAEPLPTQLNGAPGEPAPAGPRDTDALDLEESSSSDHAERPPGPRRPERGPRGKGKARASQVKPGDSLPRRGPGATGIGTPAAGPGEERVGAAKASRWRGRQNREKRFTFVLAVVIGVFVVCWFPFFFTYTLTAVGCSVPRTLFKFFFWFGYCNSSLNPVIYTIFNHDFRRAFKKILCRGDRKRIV

Row | SMILES | outcome | AC50
1 | Oc1ccc2c(c1)OC[C@@H](N1CCC(O)(c3ccc(F)cc3)CC1)[C@H]2O | inactive | –
2 | NC(=O)Cn1c(=O)cc(CCN2CCN(c3nccc4sccc34)CC2)c2ccc(F)cc21 | – | 2.03 µM (active)
3 | CCCCC(CC)COC(=O)CC(C(=O)OCC(CC)CCCC)S(=O)(=O)O (centres undefined) | inactive | –

target: human Adrenergic, Beta 1 Receptor (Adrb1), ADRB1 (gene 153) (UniProt P08588); experiment: NVS_GPCR_hAdrb1: NovaScreen (NVS) G Protein-Coupled Receptor Assay for human Adrenergic, Beta 1 Receptor (Adrb1) (AID 2283258)
Procedure: NVS_GPCR_hAdrb1 is a biochemical, single-readout assay that uses extracted gene-proteins from Human neuroepithelioma cells in a cell-free assay. Measurements were taken 2 hours after chemical dosing in a 96-well plate.NVS_GPCR_hAdrb1 is one of one assay component(s) measured or calculated from the NVS_GPCR_hAdrb1 assay. It is designed to make measurements of radioligand binding, a form of binding reporter, as detected with scintillation counting signals by Filter-based radiodetection technology.Data from the assay component NVS_GPCR_hAdrb1 was analyzed into 1 assay endpoint. This assay endpoint, NVS_GPCR_hAdrb1, was analyzed in the positive analysis fitting direction relative to DMSO as the negative control and baseline of activity. Using a type of binding reporter, loss-of-signal activity can be used to understand changes in the binding as they relate to the gene ADRB1. Furthermore, this assay endpoint can be referred to as a primary readout, because the performed assay has only produced 1 assay endpoint. To generalize the intended target to other relatable targets, this assay endpoint is annotated to the gpcr intended target family, where the subfamily is rhodopsin-like receptor.
Binding assays used specific radioligands (tritiated, iodinated) with non-radioactive competitive displacement ligands in agonist or antagonist protocols (as indicated) and various reference compounds and inhibitors to titrate specific binding to receptors and transporters. Most enzyme assays (CYPs, kinases, phosphatases, proteases, HDACs) used recombinant protein and specific substrates (fluorescence mostly, some colorimetric and radioactive) and inhibitors, followed by a biochemical separation of substrate and product. All assays for the biochemical HTS were initially run in duplicate at a single concentration (10 uM for CYP450 assays and 25 uM for all others). […] Each assay was run with positive and negative controls, and concurrent controls on every plate. The follow-up (secondary) screen tested active chemical-pairs in concentration series, as well as a few additional assays not tested in the primary screen, some selected negative inactives, and several cases re-run in the concentration series for confirmatory purposes.

Sequence of human Adrenergic, Beta 1 Receptor (Adrb1), ADRB1 (gene 153) (P08588 whole entry, looked up): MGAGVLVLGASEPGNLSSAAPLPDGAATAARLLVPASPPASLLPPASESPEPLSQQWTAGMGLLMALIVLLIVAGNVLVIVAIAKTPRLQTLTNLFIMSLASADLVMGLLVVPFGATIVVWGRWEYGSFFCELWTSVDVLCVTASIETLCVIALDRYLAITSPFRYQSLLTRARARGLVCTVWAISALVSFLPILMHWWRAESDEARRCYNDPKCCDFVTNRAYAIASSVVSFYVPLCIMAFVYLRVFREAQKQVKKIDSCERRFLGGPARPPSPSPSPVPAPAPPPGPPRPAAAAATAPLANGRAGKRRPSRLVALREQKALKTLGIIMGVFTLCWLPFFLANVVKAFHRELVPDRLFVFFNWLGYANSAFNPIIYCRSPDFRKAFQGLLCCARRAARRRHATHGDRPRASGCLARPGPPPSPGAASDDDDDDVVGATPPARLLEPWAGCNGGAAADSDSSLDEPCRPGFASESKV

Row | SMILES | outcome | AC50
4 | Nc1ccc(S(=O)(=O)c2ccc(N)cc2)cc1 | inactive | –
5 | NC(=O)Cn1c(=O)cc(CCN2CCN(c3nccc4sccc34)CC2)c2ccc(F)cc21 | – | 1.38 µM (active)
6 | Cc1ccc2ncccc2c1 | inactive | –
7 | O=C(O)Cc1ccccc1Nc1c(Cl)cccc1Cl | inactive | –
8 | CN1CCN(Cc2cc(-c3ccc4[nH]c(=O)oc4c3)co2)[C@@H](c2ccc(F)cc2)C1 | – | 22 µM (active)
9 | CCCCC(CC)COC(=O)CC(C(=O)OCC(CC)CCCC)S(=O)(=O)O (centres undefined) | – | 6.35 µM (active)
